Values without a mark were called inactive. No stated cut-off is given here; in the data, active means inhibition above about 31%; inactive means the rest.
Test: yeast transport mutant growth inhibition pilot in 384-well plates, post-Golgi transport modulator project (AID 636)
Conditions: absorbance 615 nm, about 18 h, hits give high values

Structure (SMILES)	inhibition
CN(c1ccccc1C(=O)N1CCN(c2cccc(Cl)c2)CC1)S(C)(=O)=O	-6.53%
CCCn1nc(CC(=O)O)c2ccccc2c1=O	-6.27%
COc1cccc(Nc2nc(=O)[nH]nc2C)c1	-2.08%
CCN(CC)CCN1C(=O)C(O)=C(C(=O)c2cccs2)C1c1ccc(C)o1 (centres undefined)	-4.13%
Cc1ccc(CCSCC(=O)O)cn1	-2.4%
Cn1c(=O)c2c(nc(-n3ccnc3)n2C)n(C)c1=O	-4.13%
COc1ccc(C2C(C#N)=C(N)Oc3cc4c(cc32)OCO4)cc1 (centres undefined)	-5.07%
CCCc1cc(=O)[nH]c(/N=C(\N)Nc2ccccc2)n1	-0.13%
CCCCCn1c(CN(C)Cc2ccccc2)nc2c1c(=O)n(C)c(=O)n2C	1.45%
Cc1cccc(OCC(=O)Nc2ccccc2N2CCN(C(=O)C(C)C)CC2)c1C	-1.95%
CCNc1oc(COc2cccc(C)c2)nc1C#N	-7.53%
C=C(C)COc1ccc(-c2n[nH]c(C)c2-c2ccccc2)c(O)c1	-1.69%
C=CCn1c(SCc2cc(=O)n3ccsc3n2)nnc1C1CCCCC1	-5.19%
Cc1nnc(NC2CCCCC2)[nH]c1=O	-5.19%
CCc1cc(-c2[nH]ncc2-c2ccc3c(c2)OCO3)c(O)cc1O	4.94%
CCn1nnc(NC(=O)c2ccccc2Br)n1	-8.93%
O=S(=O)(c1ccc2c(c1)OCCO2)N(Cc1ccc(F)cc1)Cc1nnc(-c2cccs2)o1	-3.38%
Nc1nnc(Cc2ccc(Cl)cc2)s1	-6.18%
Cc1onc(-c2ccccc2)c1C(=O)N1CCCSC1=Nc1ccccc1	-4.55%
O=C(Nc1ccccc1)N(Cc1cccnc1)Cc1ccco1	-4.74%
COc1ccccc1N1CCN(C(=O)C2CC=CCC2C(=O)O)CC1 (centres undefined)	-4.61%
CN=C(C)C1=C(O)C(C(=O)OC)C(C)(C)CC1=O (centres undefined)	-1.43%
O=C(CN1C(=O)CC(c2ccccc2)=Nc2ccccc21)NCc1ccco1	-1.82%
O=C(CP(=O)(c1ccccc1)c1ccccc1)N1CCCCC1	-3.51%

Reference: PubChem BioAssay
